Experimental data from PubChem BioAssay (EPA / NIEHS).
Results filed as inconclusive are left out. Active and inactive are the calls of the source. The calls were made as follows, unless noted: active = hit-call score of the fitted dose curve at least 0.9, where 1 is the maximum; inactive = score below 0.9.

Legend:
[1] = target: Nuclear respiratory factor 1 (Homo sapiens) (UniProt Q16656); assay: ATG_NRF1_CIS: Attagene CIS-FACTORIAL HepG2 Assay for human Nuclear Respiratory Factor 1 (NRF1) Orphan Gene (AID 2282987); settings: HepG2 NRF1 cis-element reporter, Attagene multiplex; actives raise or lower the signal
Summary of the method: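 Endogenous NRF1-driven reporter transcription in transfected HepG2 cells after 24 h treatment. Readout: RT-PCR products, 6-FAM labelled and resolved by capillary electrophoresis; changes fitted both directions relative to DMSO.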

[2] = ATG_NFI_CIS: Attagene CIS-FACTORIAL HepG2 Assay for human Nuclear Factor I (NFI) (AID 2282989); settings: HepG2 cis-regulatory reporter, NFI response element transcription; actives raise or lower the signal
Summary of the method: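 Transient MRTU transfection of HepG2 → 24 h chemical dosing → total RNA, oligo(dT) RT → PCR, 6-FAM primer extension, HpaI cut → capillary electrophoresis. Endpoint fitted bidirectionally relative to DMSO.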

[3] = target: Myc proto-oncogene protein (Homo sapiens) (UniProt P01106); assay: ATG_Myc_CIS: Attagene CIS-FACTORIAL HepG2 Assay for human Myelocytomatosis (Myc) Proto-Oncogene Transcription Factor (AID 2282990); settings: HepG2, Attagene cis-reporter transcription factor activity; actives raise or lower the signal
Summary of the method: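 Multiplexed cis-reporter transcription in HepG2 cells after 24 h chemical treatment. Reporter mRNA measured by RT-PCR and capillary electrophoresis fluorescence; activity fitted bidirectionally against DMSO control.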

[4] = ATG_NRF2_ARE_CIS: Attagene CIS-FACTORIAL HepG2 Assay for human Nuclear Factor Erythroid 2 Related Factor 2 (NFR2) response to Antioxidant Response Elements (ARE) (AID 2282992); settings: HepG2 Attagene ARE/NRF2 reporter, transcription factor activity; actives raise or lower the signal
Summary of the method: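 Cis-factorial assay: transfected HepG2 reporter library, 24 h dosing, mRNA readout via RT-PCR/CE; DMSO-referenced bidirectional analysis.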

[5] = ATG_Oct_MLP_CIS: Attagene CIS-FACTORIAL HepG2 Assay for human Octamer-Binding Transcription Factor (Oct) (AID 2282993); settings: HepG2 Attagene cis-factorial Oct reporter, mRNA; actives raise or lower the signal
Summary of the method: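 Transient MRTU transfection of HepG2 → 24 h compound treatment → RNA isolation, reverse transcription, PCR → 6-FAM primer extension, HpaI digest → capillary electrophoresis. Activity fitted both directions against DMSO.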

[6] = target: Cellular tumor antigen p53 (Homo sapiens) (UniProt P04637); assay: ATG_p53_CIS: Attagene CIS-FACTORIAL HepG2 Assay for human p53 Transcription Factor (AID 2282994); settings: HepG2 p53 cis-element reporter, Attagene mRNA; actives raise or lower the signal
Summary of the method: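 Using HepG2 hepatoma cells carrying cis-acting multiplexed reporters, mRNA induction is detected after a 24 h exposure. Gain- and loss-of-signal responses are fitted relative to DMSO-treated cells.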

[7] = BSK_3C_TissueFactor: BioMAP Diversity Plus: 3C Assay for Tissue Factor Biomarker Activity (AID 2282997); settings: BioMAP 3C HUVEC, tissue factor biomarker readout; actives raise or lower the signal
Summary of the method: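 Endothelial monolayers (human umbilical vein, primary) are dosed, incubated 24 h, and assayed for Tissue Factor by ELISA; DMSO serves as negative control for bidirectional fitting.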

[8] = BSK_3C_uPAR: BioMAP Diversity Plus: 3C Assay for Urokinase-type plasminogen activator receptor (uPAR) Biomarker Activity (AID 2282998); settings: BioMAP 3C HUVEC, uPAR biomarker ELISA; actives raise or lower the signal
Summary of the method: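 ELISA readout of uPAR on human vascular endothelium (umbilical vein primary cells), taken 24 h after chemical dosing. Increases and decreases are both fitted relative to DMSO vehicle.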

[9] = BSK_3C_VCAM1: BioMAP Diversity Plus: 3C Assay for Vascular cell adhesion molecule 1 (VCAM1) Biomarker Activity (AID 2282999); settings: BioMAP 3C HUVEC, VCAM1 ELISA, cytokine-stimulated; actives raise or lower the signal
Summary of the method: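 Human umbilical vein endothelial cells were dosed with compound for 24 h, after which cell-surface VCAM-1 was quantified by ELISA. Bidirectional curve fitting used DMSO as negative control and activity baseline.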

[10] = BSK_4H_Eotaxin3: BioMAP Diversity Plus: 4H Assay for Eotaxin 3 Biomarker Activity (AID 2283000); settings: primary human endothelial cells (HUVEC); actives raise or lower the signal;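 also: CCL26 protein level quantified by ELISA in parallel with SRB cytotoxicity check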
Summary of the method: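 ELISA quantitation of CCL26 (Eotaxin-3) protein from chemically dosed human vascular endothelial cells at 24 h; increases and decreases both scored relative to DMSO-treated baseline.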

[11] = target: human Peroxisome Proliferator-activated Receptor alpha (PPARa), PPARA (gene 5465) (UniProt Q07869); assay: ATG_PPARa_TRANS: Attagene TRANS-FACTORIAL HepG2 Assay for human Peroxisome Proliferator-activated Receptor alpha (PPARa) (AID 2283001; active = hit-call score of the fitted dose curve at least 0.9, where 1 is the maximum)
Summary of the method: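 Gain-of-signal endpoint: reporter mRNA induction relative to DMSO, detected by fluorescent RT-PCR and capillary electrophoresis. HepG2 cells transiently carried GAL4-UAS-driven reporter units plus NR-Gal4 fusion; exposure lasted 24 h.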

[12] = target: human Peroxisome Proliferator-activated Receptor delta (PPARd), PPARD (gene 5467) (UniProt Q03181); assay: ATG_PPARd_TRANS: Attagene TRANS-FACTORIAL HepG2 Assay for human Peroxisome Proliferator-activated Receptor delta (PPARd) (AID 2283002; active = hit-call score of the fitted dose curve at least 0.9, where 1 is the maximum)
Summary of the method: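 Multiplexed trans-activation format: HepG2 liver cells expressing exogenous NR-Gal4 chimeras and GAL4-UAS reporters were exposed for 24 h. Reporter mRNA was detected by RT-PCR with capillary electrophoresis fluorescence; activity fitted as gain of signal relative to DMSO.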

[13] = read-out: Intercellular Adhesion Molecule 1 (ICAM1), ICAM1 (gene 3383); assay: BSK_3C_ICAM1: BioMAP Diversity Plus: 3C Assay for Intercellular Adhesion Molecule 1 (ICAM1) Biomarker Activity (AID 2283003); settings: primary human endothelial cells (HUVEC); actives raise or lower the signal
Summary of the method: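 HUVEC primary cells stimulated under 3C conditions; ICAM1 measured by ELISA 24 h after compound dosing. Curves fitted bidirectionally against the DMSO baseline. Overt cytotoxicity checked by SRB staining of parallel cultures.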

[14] = target: human Retinoic Acid Receptor beta (RARb), RARB (gene 5915) (UniProt P10826); assay: ATG_RARb_TRANS: Attagene TRANS-FACTORIAL HepG2 Assay for human Retinoic Acid Receptor beta (AID 2283004; active = hit-call score of the fitted dose curve at least 0.9, where 1 is the maximum)
Summary of the method: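 Fluorescent capillary-electrophoresis detection of GAL4-UAS reporter mRNA defines the endpoint, with induction over DMSO-treated wells scored as activity. Transiently transfected human hepatoma HepG2 cells expressing exogenous NR–Gal4 proteins are exposed to test chemicals for 24 h.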

[15] = target: Retinoic acid receptor alpha (Homo sapiens) (UniProt P10276); assay: ATG_RARa_TRANS: Attagene TRANS-FACTORIAL HepG2 Assay for human Retinoic Acid Receptor alpha (RARa) (AID 2283005; active = hit-call score of the fitted dose curve at least 0.9, where 1 is the maximum)
Summary of the method: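 HepG2 cells transiently transfected with multiple reporter units expressing chimeric RARα-GAL4 fusion, with GAL4-UAS-driven reporters. After 24 h compound exposure, reporter mRNA induction quantified by RT-PCR and capillary electrophoresis with fluorescent labeling; gain-of-signal fitted relative to DMSO control.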

[16] = BSK_3C_Proliferation: Cell Proliferation Assessment in the BioMAP Diversity Plus: 3C Assay (AID 2283006); settings: primary human endothelial cells (HUVEC);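 also: potency may reflect either rise or fall in cell number versus DMSO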
Summary of the method: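 Subconfluent HUVEC (3C system) cultured with chemical; relative cell number read at 48 h by sulforhodamine B total-protein staining (0.1% SRB after 10% TCA fixation, 560 nm). Bidirectional fit relative to DMSO.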

[17] = target: Peroxisome proliferator-activated receptor gamma (Homo sapiens) (UniProt P37231); assay: ATG_PPARg_TRANS: Attagene TRANS-FACTORIAL HepG2 Assay for human Peroxisome Proliferator-activated Receptor-gamma (PPARg) (AID 2283007; active = hit-call score of the fitted dose curve at least 0.9, where 1 is the maximum)
Summary of the method: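 After 24 h of chemical exposure, transfected HepG2 cells carrying PPARγ-Gal4 chimera reporter constructs are lysed for RNA. Reporter transcripts are measured by RT-PCR and capillary electrophoresis with fluorescent labelling, and gain of signal is fitted versus DMSO.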

[18] = target: Nuclear receptor subfamily 1 group I member 2 (Homo sapiens) (UniProt O75469); assay: ATG_PXR_TRANS: Attagene TRANS-FACTORIAL HepG2 Assay for human Pregnane X Receptor (PXR) (AID 2283008; active = hit-call score of the fitted dose curve at least 0.9, where 1 is the maximum)
Summary of the method: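 Fluorescence intensity of FAM-labelled, HpaI-digested reporter amplicons, separated by capillary electrophoresis, quantifies induction. HepG2 cells with PXR-Gal4 trans-reporter system were exposed 24 h; DMSO defines baseline.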

[19] = target: human Retinoic Acid Receptor gamma (RARg), RARG (gene 5916) (UniProt P13631); assay: ATG_RARg_TRANS: Attagene TRANS-FACTORIAL HepG2 Assay for human Retinoic Acid Receptor gamma (RARg) (AID 2283009; active = hit-call score of the fitted dose curve at least 0.9, where 1 is the maximum)
Summary of the method: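 HepG2 transiently transfected with GAL4-UAS reporter units and chimeric NR-Gal4 constructs; 24 h compound exposure. Reporter mRNA quantified by RT-PCR, FAM labeling, HpaI digestion and capillary electrophoresis; gain-of-signal versus DMSO.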

[20] = ATG_NF_kB_CIS: Attagene CIS-FACTORIAL HepG2 Assay for human Nuclear Factor Kappa B (NF-kB) (AID 2282991); settings: HepG2 Attagene cis-factorial NF-kB reporter mRNA; actives raise or lower the signal
Summary of the method: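 Readout is reporter transcript level, gain or loss versus DMSO, measured 24 h post-dose via RT-PCR, fluorescent labelling and capillary electrophoresis. Human HepG2 liver cells carried transiently transfected CIS reporter constructs reflecting endogenous factors.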

Measured: AC50

Sequence of human Peroxisome Proliferator-activated Receptor delta (PPARd), PPARD (gene 5467) (Q03181 whole entry, looked up, the tested form may be a part): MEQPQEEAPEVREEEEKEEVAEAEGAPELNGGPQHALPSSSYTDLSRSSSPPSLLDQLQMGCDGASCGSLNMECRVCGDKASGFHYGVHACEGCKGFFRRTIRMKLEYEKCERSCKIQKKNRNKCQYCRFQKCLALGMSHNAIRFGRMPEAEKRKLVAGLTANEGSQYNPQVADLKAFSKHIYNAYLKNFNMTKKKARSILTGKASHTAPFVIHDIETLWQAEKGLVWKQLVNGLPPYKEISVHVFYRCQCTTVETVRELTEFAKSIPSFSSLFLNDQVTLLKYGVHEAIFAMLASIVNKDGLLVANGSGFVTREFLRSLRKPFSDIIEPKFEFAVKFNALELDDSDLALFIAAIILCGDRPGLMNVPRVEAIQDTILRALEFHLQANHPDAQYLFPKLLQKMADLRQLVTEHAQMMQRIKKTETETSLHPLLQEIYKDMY
Sequence of human Retinoic Acid Receptor gamma (RARg), RARG (gene 5916) (P13631 whole entry, looked up, the tested form may be a part): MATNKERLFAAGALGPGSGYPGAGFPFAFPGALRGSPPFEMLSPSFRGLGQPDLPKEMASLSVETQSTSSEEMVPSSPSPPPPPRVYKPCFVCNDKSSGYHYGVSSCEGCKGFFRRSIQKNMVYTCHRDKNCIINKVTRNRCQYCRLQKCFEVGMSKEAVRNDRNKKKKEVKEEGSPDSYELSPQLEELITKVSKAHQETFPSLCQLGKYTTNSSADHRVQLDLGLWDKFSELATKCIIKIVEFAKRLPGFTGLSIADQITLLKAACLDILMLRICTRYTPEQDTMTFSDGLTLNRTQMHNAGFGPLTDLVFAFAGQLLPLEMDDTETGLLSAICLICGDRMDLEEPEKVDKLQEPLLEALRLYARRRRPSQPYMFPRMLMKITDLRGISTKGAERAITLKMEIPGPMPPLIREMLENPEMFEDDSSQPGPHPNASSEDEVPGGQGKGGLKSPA
Sequence of Peroxisome proliferator-activated receptor gamma (Homo sapiens) (P37231 whole entry, looked up, the tested form may be a part): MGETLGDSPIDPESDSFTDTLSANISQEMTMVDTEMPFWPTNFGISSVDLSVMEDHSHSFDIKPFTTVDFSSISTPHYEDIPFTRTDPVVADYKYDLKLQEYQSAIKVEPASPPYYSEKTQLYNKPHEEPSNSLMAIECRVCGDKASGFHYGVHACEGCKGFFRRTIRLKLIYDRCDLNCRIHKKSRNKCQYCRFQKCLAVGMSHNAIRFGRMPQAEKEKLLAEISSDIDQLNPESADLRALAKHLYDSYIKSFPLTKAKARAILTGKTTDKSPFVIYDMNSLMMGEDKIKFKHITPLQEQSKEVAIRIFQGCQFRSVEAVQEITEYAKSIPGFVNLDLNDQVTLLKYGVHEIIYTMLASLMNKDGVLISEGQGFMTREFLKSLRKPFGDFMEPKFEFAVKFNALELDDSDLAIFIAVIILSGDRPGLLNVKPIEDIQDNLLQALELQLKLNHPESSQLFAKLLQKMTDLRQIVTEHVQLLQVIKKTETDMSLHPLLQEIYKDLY
Sequence of human Retinoic Acid Receptor beta (RARb), RARB (gene 5915) (P10826 whole entry, looked up, the tested form may be a part): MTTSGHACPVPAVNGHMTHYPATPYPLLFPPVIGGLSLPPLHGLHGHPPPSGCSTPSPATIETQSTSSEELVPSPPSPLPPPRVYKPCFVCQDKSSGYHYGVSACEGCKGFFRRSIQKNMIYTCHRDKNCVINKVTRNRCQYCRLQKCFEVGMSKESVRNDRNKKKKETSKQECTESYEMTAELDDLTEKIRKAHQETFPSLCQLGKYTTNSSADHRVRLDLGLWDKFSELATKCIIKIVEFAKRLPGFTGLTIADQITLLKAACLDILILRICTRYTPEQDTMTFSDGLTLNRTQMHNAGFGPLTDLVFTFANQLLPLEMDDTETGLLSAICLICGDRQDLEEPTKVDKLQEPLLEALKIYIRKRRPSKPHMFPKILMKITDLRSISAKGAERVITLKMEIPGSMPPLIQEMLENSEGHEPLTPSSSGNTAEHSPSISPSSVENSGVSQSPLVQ
Sequence of Myc proto-oncogene protein (Homo sapiens) (P01106 whole entry, looked up): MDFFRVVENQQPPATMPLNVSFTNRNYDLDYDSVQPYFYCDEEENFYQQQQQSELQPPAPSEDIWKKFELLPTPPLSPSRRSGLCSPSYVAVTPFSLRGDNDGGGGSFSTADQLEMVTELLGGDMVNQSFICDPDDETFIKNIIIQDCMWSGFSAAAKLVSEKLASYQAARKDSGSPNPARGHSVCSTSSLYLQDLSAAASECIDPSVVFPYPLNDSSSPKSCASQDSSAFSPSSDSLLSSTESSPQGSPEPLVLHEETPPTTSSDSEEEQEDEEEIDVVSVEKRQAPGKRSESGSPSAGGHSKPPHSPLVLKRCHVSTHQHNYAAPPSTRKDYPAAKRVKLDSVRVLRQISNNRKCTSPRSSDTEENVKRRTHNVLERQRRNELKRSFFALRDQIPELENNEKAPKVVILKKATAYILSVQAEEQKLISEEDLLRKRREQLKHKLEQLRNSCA
Sequence of human Peroxisome Proliferator-activated Receptor alpha (PPARa), PPARA (gene 5465) (Q07869 whole entry, looked up, the tested form may be a part): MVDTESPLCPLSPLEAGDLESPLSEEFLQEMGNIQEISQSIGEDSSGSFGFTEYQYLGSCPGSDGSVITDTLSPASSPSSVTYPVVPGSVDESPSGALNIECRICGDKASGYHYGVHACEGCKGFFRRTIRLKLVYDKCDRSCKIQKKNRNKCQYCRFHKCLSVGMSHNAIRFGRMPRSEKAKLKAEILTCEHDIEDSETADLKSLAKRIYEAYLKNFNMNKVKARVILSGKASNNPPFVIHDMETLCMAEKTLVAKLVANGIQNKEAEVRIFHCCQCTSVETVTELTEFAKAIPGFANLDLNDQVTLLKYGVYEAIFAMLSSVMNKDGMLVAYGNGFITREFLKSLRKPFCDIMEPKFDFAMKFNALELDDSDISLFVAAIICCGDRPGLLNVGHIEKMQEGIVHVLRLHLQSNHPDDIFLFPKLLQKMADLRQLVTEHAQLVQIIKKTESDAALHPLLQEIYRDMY
Sequence of Retinoic acid receptor alpha (Homo sapiens) (P10276 whole entry, looked up, the tested form may be a part): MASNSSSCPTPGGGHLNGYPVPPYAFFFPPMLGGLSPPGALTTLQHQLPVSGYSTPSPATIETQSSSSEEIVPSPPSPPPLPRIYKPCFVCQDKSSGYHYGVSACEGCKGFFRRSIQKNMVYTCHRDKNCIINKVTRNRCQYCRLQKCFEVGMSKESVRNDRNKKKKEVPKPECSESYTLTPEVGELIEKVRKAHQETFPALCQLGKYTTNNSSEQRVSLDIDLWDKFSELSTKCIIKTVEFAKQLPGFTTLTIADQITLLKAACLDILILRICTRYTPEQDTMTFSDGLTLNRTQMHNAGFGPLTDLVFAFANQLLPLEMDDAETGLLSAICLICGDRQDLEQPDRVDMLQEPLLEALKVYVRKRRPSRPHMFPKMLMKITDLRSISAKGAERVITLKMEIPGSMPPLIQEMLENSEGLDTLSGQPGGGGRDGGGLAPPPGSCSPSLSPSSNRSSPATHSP
Sequence of Nuclear receptor subfamily 1 group I member 2 (Homo sapiens) (O75469 whole entry, looked up, the tested form may be a part): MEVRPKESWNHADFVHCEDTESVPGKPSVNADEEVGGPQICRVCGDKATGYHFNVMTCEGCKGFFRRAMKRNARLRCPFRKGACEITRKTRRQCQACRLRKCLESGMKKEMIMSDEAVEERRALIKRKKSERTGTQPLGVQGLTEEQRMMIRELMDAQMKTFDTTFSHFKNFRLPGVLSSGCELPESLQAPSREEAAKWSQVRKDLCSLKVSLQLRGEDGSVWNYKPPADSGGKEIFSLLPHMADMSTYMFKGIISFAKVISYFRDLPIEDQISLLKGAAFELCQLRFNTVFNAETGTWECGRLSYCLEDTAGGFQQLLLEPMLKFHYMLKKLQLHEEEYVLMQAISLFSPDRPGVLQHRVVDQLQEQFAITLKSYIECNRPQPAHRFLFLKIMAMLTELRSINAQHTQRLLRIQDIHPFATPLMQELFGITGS
Sequence of Nuclear respiratory factor 1 (Homo sapiens) (Q16656 whole entry, looked up): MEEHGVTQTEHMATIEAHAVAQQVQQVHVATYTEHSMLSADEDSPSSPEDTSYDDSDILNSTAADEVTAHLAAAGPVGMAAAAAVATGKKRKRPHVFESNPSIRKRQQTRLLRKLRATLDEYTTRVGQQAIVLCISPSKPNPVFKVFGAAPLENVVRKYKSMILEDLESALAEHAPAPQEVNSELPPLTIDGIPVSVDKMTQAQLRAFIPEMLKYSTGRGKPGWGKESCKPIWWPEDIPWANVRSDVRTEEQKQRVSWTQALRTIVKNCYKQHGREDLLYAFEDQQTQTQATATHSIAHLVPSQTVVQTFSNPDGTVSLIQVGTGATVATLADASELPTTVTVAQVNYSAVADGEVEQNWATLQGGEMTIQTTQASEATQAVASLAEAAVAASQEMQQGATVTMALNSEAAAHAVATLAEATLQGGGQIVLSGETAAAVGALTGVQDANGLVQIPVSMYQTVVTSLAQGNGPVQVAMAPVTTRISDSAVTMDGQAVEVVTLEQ
Sequence of Cellular tumor antigen p53 (Homo sapiens) (P04637 whole entry, looked up): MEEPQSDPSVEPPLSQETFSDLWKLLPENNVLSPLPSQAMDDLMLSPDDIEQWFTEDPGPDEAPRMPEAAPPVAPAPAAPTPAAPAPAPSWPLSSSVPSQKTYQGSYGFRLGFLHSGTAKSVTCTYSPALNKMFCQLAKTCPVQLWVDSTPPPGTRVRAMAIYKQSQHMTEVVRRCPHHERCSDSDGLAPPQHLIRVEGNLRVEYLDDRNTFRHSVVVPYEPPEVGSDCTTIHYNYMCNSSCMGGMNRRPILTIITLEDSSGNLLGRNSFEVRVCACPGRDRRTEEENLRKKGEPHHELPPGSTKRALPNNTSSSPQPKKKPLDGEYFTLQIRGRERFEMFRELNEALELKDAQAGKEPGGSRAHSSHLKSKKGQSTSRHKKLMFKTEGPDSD

C[C@]12CC[C@H]3C(=CCc4cc(O)ccc43)[C@@H]1CCC2=O
inactive: [1] | [2] | [3] | [4] | [5] | [6] | [7] | [8] | [9] | [10] | [11] | [12] | [13] | [14] | [15] | [17] | [19]
active: [16] 32.1 µM | [18] 26.6 µM

CO[Si](CCCOCC1CO1)(OC)OC (centres undefined)
inactive: [1] | [2] | [3] | [20] | [5] | [6] | [12]
active: [4] 73.2 µM

CCOC(OCC)OCC
inactive: [1] | [2] | [3] | [20] | [4] | [5] | [6] | [15] | [17]

CN(C)C(C)(C)CO
inactive: [1] | [2] | [3] | [20] | [4] | [5] | [12] | [18]

CCN=c1cc2oc3cc(NCC)c(C)cc3c(-c3ccccc3C(=O)OCC)c-2cc1C
active: [2] 17.5 µM | [4] 0.132 µM | [5] 7.4 µM | [6] 1.56 µM
inactive: [1] | [3] | [20] | [12] | [14] | [17] | [18]

OCCCc1cccnc1
inactive: [1] | [2] | [3] | [20] | [4] | [5] | [6] | [15] | [17] | [18] | [19]

CCC/C=C/CO
inactive: [1] | [2] | [3] | [4] | [5] | [6] | [11] | [12] | [15] | [17] | [18]

OCCCCl
inactive: [1] | [2] | [3] | [20] | [4] | [5] | [6] | [12] | [14] | [15] | [18]

CCOCN(C(=O)CS(=O)(=O)O)c1c(C)cccc1CC
inactive: [1] | [2] | [3] | [20] | [4] | [5] | [6] | [14] | [17] | [18] | [19]

CC(C)=CCCC(C)O (centres undefined)
inactive: [1] | [2] | [3] | [20] | [4] | [5] | [6] | [17]

Cc1ccc(O)cn1
inactive: [1] | [2] | [3] | [20] | [4] | [5] | [6] | [12] | [17] | [18]

CCOC(=O)C1CC(=O)C(=C(O)C2CC2)C(=O)C1 (centres undefined)
inactive: [1] | [2] | [3] | [20] | [4] | [5] | [6] | [12] | [17] | [18]

N#Cc1ccccc1O
inactive: [1] | [2] | [3] | [20] | [4] | [5] | [11] | [15] | [17] | [18] | [19]

CCCCCCCCCc1ccc(OCCO)cc1
active: [4] 5.92 µM | [18] 0.732 µM
inactive: [1] | [2] | [3] | [20] | [5] | [6] | [12] | [17] | [19]
